From PubChem BioAssay (NCATS)
Results filed as inconclusive are left out. Active and inactive are the calls of the source. Calls come from the whole dose curve; as a rule, active = well fitted inhibition curve with a large enough effect; inconclusive = small, poorly fitted or top-dose-only effect; inactive = flat fitted curve, though single readings scatter.

These molecules were tested on Zika virus NS2B-NS3 protease (assay: Primary screen GU AMC qHTS for Zika virus inhibitors (AID 1347154;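 note: 0% = no-inhibitor control and -100% = no-enzyme control; nearly all actives have a fitted effect of over 70% in size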)). Conditions: Zika NS2B-NS3 unlinked protease, AMC fluorogenic substrate; series mostly up to 54.1 µM; activity change, negative = inhibition: at the top concentration.
Summary of the method: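 Fluorogenic AMC-substrate cleavage by noncovalent NS2B-NS3 protease complex (25 nM, pH 8.0 Tris buffer with Tween 20) followed for 15 minutes at room temperature (~20% conversion). Percent inhibition from ex340/em450 signal change, fitted by 4-parameter Hill equation.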

Row | Compound | activity change, negative = inhibition | Potency
1 | CC(=O)Nc1cccc(-n2c(=O)n(C3CC3)c(=O)c3c(Nc4ccc(I)cc4F)n(C)c(=O)c(C)c32)c1 | 11.7% (inactive) | –
2 | CN1C(=O)C(Cc2c[nH]c3ccccc23)NC1=S (centres undefined) | -12.4% (inactive) | –
3 | CC(=O)OCC(=O)[C@@]1(O)CC[C@H]2[C@@H]3CCC4=CC(=O)C=C[C@]4(C)[C@@H]3[C@@H](O)C[C@@]21C | 16.3% (inactive) | –
4 | CC(C)=CCCC(C)=CCCC(C)=CCCC(C)=CCCC(C)=CCCC(C)=CCCC(C)=CCCC(C)=CCCC(C)=CCO | 0.225% (inactive) | –
5 | Cc1ccc(C(=O)N(CCCN)[C@@H](c2nc3cc(Cl)ccc3c(=O)n2Cc2ccccc2)C(C)C)cc1 | 11.3% (inactive) | –
6 | CCNC(=O)c1noc(-c2cc(C(C)C)c(O)cc2O)c1-c1ccc(CN2CCOCC2)cc1 | 5.07% (inactive) | –
7 | CNC1CCC(N(Cc2cccc(-c3ccncc3)c2)C(=O)c2sc3ccccc3c2Cl)CC1 (centres undefined) | 6.37% (inactive) | –
8 | CC(C)(O)CC(=O)NCCn1ccc2ncnc(Nc3ccc(Oc4cccc(C(F)(F)F)c4)c(Cl)c3)c21 | 2.13% (inactive) | –
9 | CCC(=O)N1CCN(c2ccc(-n3c(=O)ccc4cnc5ccc(-c6cnc7ccccc7c6)cc5c43)cc2C(F)(F)F)CC1 | 8.59% (inactive) | –
10 | CN[C@@H](C)[C@H]1[C@H](O)C[C@@]2(C)[C@@H]3CC[C@H]4C(C)(C)[C@@H](NC)CC[C@@]45C[C@@]35CC[C@]12C | 2.89% (inactive) | –
11 | Cc1cc(C(C)Nc2ccccc2)c2nc(N3CCOCC3)cc(=O)n2c1 (centres undefined) | -3.89% (inactive) | –
12 | CCN(CCO)CCCOc1ccc2c(Nc3cc(CC(=O)Nc4cccc(F)c4)[nH]n3)ncnc2c1 | 13.4% (inactive) | –
13 | CN(C(Cc1ccc(OS(=O)(=O)c2cccc3cnccc23)cc1)C(=O)N1CCN(c2ccccc2)CC1)S(=O)(=O)c1cccc2cnccc12 (centres undefined) | – | inactive
14 | CS(=O)(=O)c1ccc(C2=C(c3ccccc3)C(=O)OC2)cc1 | 34.3% (inactive) | –
15 | Cc1ccccc1-n1c(Cn2nc(-c3cccc(O)c3)c3c(N)ncnc32)nc2cccc(C)c2c1=O | 20.1% (inactive) | –
16 | CCN1CCN(c2ccc(Nc3cc(N(C)C(=O)Nc4c(Cl)c(OC)cc(OC)c4Cl)ncn3)cc2)CC1 | 15.7% (inactive) | –
17 | CC1(C)CC(=O)c2c(C(F)(F)F)nn(-c3ccc(C(N)=O)c(NC4CCC(O)CC4)c3)c2C1 (centres undefined) | -16.1% (inactive) | –
18 | C[C@@H](N)c1ccc(C(=O)Nc2ccnc3[nH]ccc23)cc1 | 7.42% (inactive) | –
19 | Cc1cnc(CNC(=O)c2c(=O)c3ccc(N4CCCN(C)CC4)nc3n3c2sc2ccccc23)cn1 | 5.27% [at 25.8 µM] (inactive) | –
20 | CN1CCC(COc2cnc(-c3cccc(Cn4nc(-c5cccc(C#N)c5)ccc4=O)c3)nc2)CC1 | 13.4% (inactive) | –
21 | CN(C)CCOc1cc(-c2cn[nH]c2)ccc1NC(=O)C1COc2ccccc2O1 (centres undefined) | 6.86% (inactive) | –
22 | Cc1ccc2c(c1)c1c(n2CCc2ccc(C)nc2)CCN(C)C1 | -4.03% (inactive) | –
23 | Nc1ncnc2c1c(-c1cccc(OCc3ccccc3)c1)cn2C1CC(CN2CCC2)C1 (centres undefined) | 14.7% (inactive) | –
24 | NS(=O)(=O)c1cc(Cl)c(Cl)c(S(N)(=O)=O)c1 | 1.96% (inactive) | –
